The values below come from PubChem BioAssay (NCI).

Experiment [1] in a line: NCI Yeast Anticancer Drug Screen. Data for the rad50 strain (AID 155).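 Further: 0% = growth of vehicle-only cultures of the same strain.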 The conditions noted are these: S. cerevisiae rad50 strain growth inhibition; at 50.0 µM; hits give high values. An outline of the steps:
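Genetically altered yeast (DNA repair pathway); compound treatment; growth inhibition vs vehicle ctrl.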

Experiment [2] is described as follows: NCI Yeast Anticancer Drug Screen. Data for the mec2-1 strain (AID 157). The conditions noted are these: S. cerevisiae mec2-1 strain, at 50.0 µM, hits give high values. The essentials: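 Yeast mec2-1 mutant treated with compound. Readout: growth inhibition vs vehicle controls.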
The nature of experiment [3]: NCI Yeast Anticancer Drug Screen. Data for the sgs1 mgt1 strain (AID 161).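 Further: 0% = growth of cultures given vehicle only.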 The settings on record: S. cerevisiae sgs1 mgt1 strain, at 50.0 µM, hits give high values. An outline of the steps:
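Read-out: growth inhibition vs vehicle controls. Cells: mutant yeast strain deficient in DNA damage repair.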

Experiment [4] is described as follows: NCI Yeast Anticancer Drug Screen. Data for the cln2 rad14 strain (AID 165).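 Further: 0% = growth equal to vehicle treated cultures.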 The settings on record: S. cerevisiae cln2 rad14 strain, at 50.0 µM, hits give high values. The essentials: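 cln2 rad14 yeast strain; compound exposure; growth inhibition read vs vehicle controls.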
The nature of experiment [5]: NCI Yeast Anticancer Drug Screen. Data for the bub3 strain (AID 167). The settings on record: S. cerevisiae bub3 mutant strain, at 50.0 µM, hits give high values. The essentials: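 Yeast carrying a defined mutation is treated with each compound, and growth is compared with that of vehicle-exposed cells to give inhibition.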
Experiment [6] is described as follows: NCI Yeast Anticancer Drug Screen. Data for the mlh1 rad18 strain (AID 175). The settings on record: S. cerevisiae mlh1 rad18 strain growth inhibition; at 50.0 µM; hits give high values. The essentials:
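Yeast w/ defined DNA-repair lesions; compound exposure; growth vs vehicle controls → % inhibition.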

SMILES strings stand for the structures. This is part of a sample that, as a whole, favours compounds with a hit. Of some 79,000 tested, about 15% had one in any assay. A number with no mark means an inactive call. Activity calls are given as the source filed them. No stated cut-off is given here; in the data, active means growth inhibition above about 70%; inactive means the rest.

Consider `C=CCNC(=S)Nc1ccccc1OCC`, for which the growth inhibition is 5.2% in experiment [1]; -3.8% in experiment [2]; -5.05% in experiment [3]; -68.5% in experiment [4]; -9.6% in experiment [5]; 0.2% in experiment [6].
In the case of `CN(C)c1ccc(/C=C(\C#N)c2ccccc2Br)cc1`, the growth inhibition is 0.15% in experiment [1]; -10.5% in experiment [2]; 15.7% in experiment [3]; -28.2% in experiment [4]; 29.6% in experiment [5]; 3.95% in experiment [6].
`CCOc1ccccc1NC(=O)Nc1cccc(C(F)(F)F)c1`: the growth inhibition in experiment [1] was 68.8%; in experiment [2], 60.5%; in experiment [3] it was 76% (active); in experiment [4], 72.3% (active); in experiment [5], 76% (active); in experiment [6], 88.9% (active).
Regarding `Cc1ccc(C(C)C)cc1NC(=O)c1cccc([N+](=O)[O-])c1`, the growth inhibition in experiment [1] is -8.4%; in experiment [2], 6.9%; in experiment [3], 18.9%; in experiment [4] it was -7.1%; in experiment [5], 18.9%; in experiment [6], 8%.
On to `O=C1c2ccccc2C(=O)N1C1(C(=O)O)CCCC1`, for which the growth inhibition was -5.3% in experiment [1]; -7.6% in experiment [2]; -7.65% in experiment [3]; -27.1% in experiment [4]; -15.6% in experiment [5]; -10.4% in experiment [6].
With `CC(=O)Oc1cc2c(cc1OC(C)=O)C1(C)CCC2(C)c2cc(OC(C)=O)c(OC(C)=O)cc21`, the growth inhibition in experiment [1] was 1.6%; in experiment [2], 0.2%; in experiment [3], 3.6%; in experiment [4], 9.55%; in experiment [5] it was -2.7%; in experiment [6], 14.3%.
Regarding `Cc1c(-c2ccc(Cl)cc2)n[nH]c1-c1[nH]nc(-c2ccc(Cl)cc2)c1C`, the growth inhibition in experiment [1] was -2.3%; in experiment [2], -1.95%; in experiment [3], -26.1%; in experiment [4], 3.75%; in experiment [5], -11.4%; in experiment [6] it was -1.9%.
`CC1=CC=NN2C(=O)[C@H](C)C2C1` (stereo partly specified): the growth inhibition in experiment [1] is 5.8%; in experiment [2], 0.75%; in experiment [3], 0.3%; in experiment [4], 10.3%; in experiment [5] it was -9.05%; in experiment [6] it was 9.6%.
Regarding `Nc1ccc(Cl)cc1C(=O)N1CCN(c2ccc([N+](=O)[O-])cn2)CC1`, the growth inhibition in experiment [1] was 33.5%; in experiment [2], 16.2%; in experiment [3], 51.4%; in experiment [4], 36.1%; in experiment [5] it was 42.9%; in experiment [6], 18.8%.
Take `Cc1cc(=O)n2c(n1)sc1ccc3ccccc3c12`: the growth inhibition in experiment [1] was 12%; in experiment [2] it was -11.8%; in experiment [3], 3.1%; in experiment [4] it was 12.8%; in experiment [5] it was -12.8%; in experiment [6] it was 33.9%.
Consider `NC(=O)c1ccc(C(F)(F)F)cc1O`, for which the growth inhibition in experiment [1] is 7.6%; in experiment [2], 12.6%; in experiment [3] it was -4.65%; in experiment [4] it was -21.4%; in experiment [5], 1.2%; in experiment [6] it was 10%.
Turning to `CC12CCCC(C(=O)O)(C1)[C@H](C(C)(C)C(=O)O)CC2` (stereo partly specified), the growth inhibition is -29.5% in experiment [1]; -40.9% in experiment [2]; -15.7% in experiment [3]; 8.75% in experiment [4]; -4.2% in experiment [5]; -10.8% in experiment [6].
`C1CSC(Sc2nc(SC3=NCCS3)nc(SC3=NCCS3)n2)=N1`: the growth inhibition was -22% in experiment [1]; -10.7% in experiment [2]; -10% in experiment [3]; -30.3% in experiment [4]; -31.2% in experiment [5]; -26.4% in experiment [6].
For `CC1CCCN(C(=O)Nc2ccccc2)C1` (stereo unspecified), the growth inhibition in experiment [1] is 14.4%; in experiment [2], -0.8%; in experiment [3] it was -10.2%; in experiment [4], 10.4%; in experiment [5] it was 4.65%; in experiment [6], 1.15%.
Regarding `CCN(CC)CCC(CCN(CC)CC)(COC(=O)c1ccc([N+](=O)[O-])cc1)c1ccccc1`, the growth inhibition in experiment [1] is 19.7%; in experiment [2], 9.1%; in experiment [3], 20.1%; in experiment [4], -4.15%; in experiment [5], -0.55%; in experiment [6], 12.6%.
As to `CCCCCCCCC(C)(C)O`, the growth inhibition is -3.15% in experiment [1]; -3.55% in experiment [2]; -1.25% in experiment [3]; 3.05% in experiment [4]; 5.65% in experiment [5]; -4.45% in experiment [6].
On to `CCCCCCCCOC(=O)CO`, for which the growth inhibition in experiment [1] was 23.8%; in experiment [2], -30.1%; in experiment [3], 17.8%; in experiment [4] it was 5.35%; in experiment [5], 3.1%; in experiment [6], 12.3%.
Take `NC(=O)c1ccc(Cl)c([N+](=O)[O-])c1`: the growth inhibition in experiment [1] is 8.2%; in experiment [2], 2.85%; in experiment [3] it was -7.3%; in experiment [4], 6.45%; in experiment [5], -31.3%; in experiment [6], 2.15%.
In the case of `Cc1cc2c3c(c1)CCCN3CCC2`, the growth inhibition in experiment [1] is -12.1%; in experiment [2], -8.9%; in experiment [3], -9.85%; in experiment [4], -30.9%; in experiment [5], 3.1%; in experiment [6], 2.8%.
Take `CC(C)(C)OC(=O)NC(Cc1ccccc1)OCc1ccccc1` (stereo unspecified): the growth inhibition was -11.3% in experiment [1]; -25.2% in experiment [2]; -0.05% in experiment [3]; 11.8% in experiment [4]; -15.4% in experiment [5]; -19.7% in experiment [6].
In the case of `NOCCCCON`, the growth inhibition in experiment [1] was -5.05%; in experiment [2] it was -6.8%; in experiment [3], 8.95%; in experiment [4], -66.8%; in experiment [5], 0.25%; in experiment [6], -7.05%.
